Reference: PubChem BioAssay AID2012 (Sanford-Burnham Center for Chemical Genomics, 2009)
The campaign covered roughly 290,000 compounds. About 2,700 (0.93%) were called active. The rule behind the calls is not given here. For the sample, actives were picked, then their nearest neighbours and some compounds at random.

Biological target: Eukaryotic translation initiation factor 4H (Homo sapiens) (UniProt Q15056)
Assay: human eIF4H binding inhibitors, primary screen, translation initiation inhibitor project, biochemical, uHTS, fluorescence polarization (AID 2012);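 note: calls also rest on retests at 20 µM and on dose response follow-up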
Settings: eIF4H fluorescence polarization binding assay, stronger effect = higher value

Structure (SMILES)	inhibition (at 35 µM)	inhibition (confirmation average, at 20 µM) [%]
O=C(N/N=C/c1cc(Cl)cc([N+](=O)[O-])c1O)C(O)(c1ccccc1)c1ccccc1	1.2% (inactive)	
CCOc1cc(/C=C2\SC(N3CCCC(C)C3)=NC2=O)ccc1O (stereo unspecified)	1.3% (inactive)	
O=C(CCc1nnc2ccc(NCc3ccccc3Cl)nn12)NCC1CCN(C2CCCC2)C1 (stereo unspecified)	13.5% (inactive)	
Cc1ccc2sc(N(CCN(C)C)C(=O)/C=C/c3cccs3)nc2c1C	-10.2% (inactive)	
Cc1cc2oc(=O)cc(CN(C)Cc3ccc(OC(F)F)cc3)c2cc1Cl	-2.2% (inactive)	
Fc1ccccc1CNC(=S)Nc1ccc(Cl)cc1	0.6% (active)	106
CCc1cccc(C)c1NC(=O)CSc1nnc(-c2ccco2)n1N	6.1% (inactive)	
Clc1c(OCCCn2ccnc2)ccc2ccccc12	1.6% (inactive)	
Cc1ccc(Cl)c(OCC(=O)N2CCc3ccccc3C2)c1	-9.4% (inactive)	
O=c1[nH]c(/C=C\c2cccc(C(F)(F)F)c2)nc(O)c1[N+](=O)[O-]	3.5% (inactive)	
CCN1CCN(CCNC(=O)c2ccc3c(c2)NC(=O)/C(=C\c2ccc(OC)c(OC)c2)S3)CC1	22.4% (inactive)	
Cc1ccccc1NC(=O)CN1C(=O)N/C(=C\c2cccn2-c2cccc(C(=O)O)c2)C1=O	89.1% (active)	86.1
CN1/C(=C\C(=O)c2cccnc2Cl)C(C)(C)c2ccccc21	-6.3% (inactive)	
CCC(=O)N1CCCc2ccccc21	100% (active)	
Cc1cc(/C=C2/C(=N)N3C(=NC2=O)SN=C3S(C)(=O)=O)c(C)n1-c1ccccc1	93.3% (inactive)	-7.9
Cc1cc(CN(C)C(=O)c2cc(COc3ccc(C)c(C)c3)on2)n[nH]1	-4.1% (inactive)	
O=C(CCN1C(=O)[C@@H]2Cc3ccccc3CN2C1=O)NCCc1ccccc1	80.7% (active)	
Cc1ccc(NC(=S)Nc2ccc(F)cc2)cc1	-11.3% (inactive)	
CN1CCN(C(=O)c2ccccc2NC(=O)COc2ccccc2Cl)CC1	-9.2% (inactive)	
CCC1S/C(=N/N=C/c2ccco2)NC1=O (stereo unspecified)	9.4% (inactive)	
O=C(COC(=O)C12CC3CC(CC(C3)C1)C2)NCc1ccco1	50.9% (active)	92.2
Cn1c(=O)n(C)c2cc(C(=O)Nc3ccc4c(c3)OCO4)ccc21	-6.6% (inactive)	
CCOC(=O)C(C)Sc1nnc(CSc2nc3nc(C)cc(C)n3n2)o1 (stereo unspecified)	-7.5% (inactive)	
CCc1ccccc1NC(=O)CN(C)C(=O)COc1ccc(C)nc1[N+](=O)[O-]	1.9% (inactive)	
O=C(/C=C/c1ccc2c(c1)OCO2)NCc1cn2cc(Cl)ccc2n1	-3.3% (active)	76.4
Cc1nc(C)c(-c2nnc(-c3cccc(S(=O)(=O)N(C)C)c3)o2)cc1C(=O)NN	-1.3% (inactive)	
